Test results taken from PubChem BioAssay AID1645838 (ICCB-Longwood Screening Facility, Harvard Medical School, 2021).
Hit rate of the full screen: of about 2,000 compounds, about 100 (5%) were called active. No stated cut-off is given here; in the data, active means z-score above about 2; inactive means the rest. Many of the other results were omitted from the sample, so actives are more common in it than they were.

Assay: modulators of mitochondrial supercomplex assembly, cell-based, luminescence, Hoechst nuclei count (AID 1645838);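 further: control cybrid cells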
Conditions: Cells, luminescence/Hoechst cell count ratio, supercomplex reporter; for z-score: stronger effect = higher value; for cell count: measured here: cell number, Hoechst nuclei count
[1] = library stock concentration (final well concentration not given) 46 uM
[2] = library stock concentration (final well concentration not given) 80 uM
[3] = library stock concentration (final well concentration not given) 278 uM
[4] = library stock concentration (final well concentration not given) 400 uM
[5] = library stock concentration (final well concentration not given) 1.67 mM
[6] = library stock concentration (final well concentration not given) 2 mM
[7] = library stock concentration (final well concentration not given) 10 mM

CCCCCC(=O)CC[C@H]1C(=O)C[C@H](O)[C@@H]1C/C=C\CCCC(=O)O
z-score: 0.618 (inactive)
cell count: 5420

CN1CCN(c2ccc(Nc3c4ccccc4nc4ccccc34)cc2)CC1
outcome (library stock 2 mM): inactive; censored for cell count
outcome (library stock 10 mM): inactive; censored for cell count
z-score [1]: 0.226 (inactive)
z-score [2]: -0.0401 (inactive)
z-score [3]: 0.109 (inactive)
z-score [4]: 1.07 (inactive)
z-score [5]: 0.208 (inactive)
cell count [1]: 6220
cell count [2]: 5080
cell count [3]: 5990
cell count [4]: 4020
cell count [5]: 6120

CS(=O)(=O)Nc1ccc([N+](=O)[O-])cc1Oc1ccccc1
z-score: 1.64 (inactive)
cell count: 4310

COc1cc(NS(C)(=O)=O)ccc1Nc1c2ccccc2nc2ccccc12
outcome (library stock 2 mM): inactive; censored for cell count
outcome (library stock 10 mM): inactive; censored for cell count
z-score [2]: 0.627 (inactive)
z-score [4]: 2.51 (active)
cell count [2]: 4290
cell count [4]: 2280

COCC(c1ccc(C(F)(F)F)cc1)N1CCN(C2(C)CCN(C(=O)c3c(C)ncnc3C)CC2)CC1C (stereo unspecified)
z-score [2]: -0.275 (inactive)
z-score [4]: -0.0621 (inactive)
z-score [6]: -0.0993 (inactive)
z-score [7]: 0.309 (inactive)
cell count [2]: 6100
cell count [4]: 5370
cell count [6]: 5980
cell count [7]: 5030

CC(C(=O)Nc1cccc(N=Cc2c(O)ccc3ccccc23)c1)c1ccccc1 (stereo unspecified)
z-score: -0.78 (inactive)
cell count: 5730

COc1ccccc1Oc1c(NS(=O)(=O)c2ccc(C)cn2)nc(-c2ccncc2)nc1OC
z-score [1]: -0.0599 (inactive)
z-score [3]: -0.113 (inactive)
z-score [5]: 0.0903 (inactive)
z-score [7]: 0.0187 (inactive)
cell count [1]: 7280
cell count [3]: 6760
cell count [5]: 7600
cell count [7]: 7550

CCCCCCCCCCCCCCCC(=O)OC[C@H](COP(=O)([O-])OCC[N+](C)(C)C)OC(=O)CCCCCCCC(=O)/C=C/C(=O)O
z-score: -0.738 (inactive)
cell count: 5950

CCCCC[C@H](O)/C=C/[C@@H]1[C@H](C/C=C\CCCC(=O)O)[C@@H](O)C[C@H]1O
z-score: -0.418 (inactive)
cell count: 5540

O=C(Nc1ccc(S(=O)(=O)Nc2ccccc2Cl)c(Cl)c1)c1ccccn1
z-score [2]: -0.0523 (inactive)
z-score [4]: 0.247 (inactive)
z-score [6]: 0.0843 (inactive)
z-score [7]: -0.408 (inactive)
cell count [2]: 5940
cell count [4]: 5620
cell count [6]: 5480
cell count [7]: 5970

Cc1cc(Nc2cc(NC(=O)c3c(Cl)cccc3Cl)ccn2)nc(N)n1
outcome (library stock 10 mM): inactive
z-score [1]: -0.552 (inactive)
z-score [3]: 2.25 (active)
z-score [5]: 7.34 (active)
cell count [1]: 7000
cell count [3]: 3680
cell count [5]: 1560

Cc1cc(Nc2ccc(NC(=O)c3ccc(Nc4ccnc5ccccc45)cc3)cc2)nc(N)n1
outcome (library stock 10 mM): inactive; censored for cell count
z-score [2]: -0.573 (inactive)
z-score [4]: -0.616 (inactive)
z-score [6]: -0.871 (inactive)
cell count [2]: 6440
cell count [4]: 6580
cell count [6]: 6140

COc1ccc(C(=O)C(=O)c2ccccc2)cc1
z-score [1]: -0.147 (inactive)
z-score [3]: -0.127 (inactive)
z-score [5]: -0.0906 (inactive)
z-score [7]: -0.261 (inactive)
cell count [1]: 5340
cell count [3]: 4770
cell count [5]: 4920
cell count [7]: 4940

CCCCCCCCCCCCCCCC(=O)SCCOP(=O)([O-])OCC[N+](C)(C)C
z-score: 0.0631 (inactive)
cell count: 5610

CCC1C(=O)N(C)c2cnc(Nc3ccc(C(=O)NC4CCN(C)CC4)cc3OC)nc2N1C1CCCC1 (stereo unspecified)
outcome (library stock 80 µM): inactive; censored for cell count
outcome (library stock 400 µM): inactive; censored for cell count
outcome (library stock 2 mM): inactive; censored for cell count
outcome (library stock 10 mM): inactive; censored for cell count

COc1cc(C(=O)NC2CCN(C)CC2)ccc1Nc1ncc2c(n1)N(C1CCCC1)C(C)CC(=O)N2C (stereo unspecified)
outcome (library stock 10 mM): inactive; censored for cell count
z-score [2]: -0.18 (inactive)
z-score [4]: -0.538 (inactive)
z-score [6]: -0.076 (inactive)
cell count [2]: 4460
cell count [4]: 4710
cell count [6]: 4310

COc1cc(C(=O)N2CCC(N3CCN(C)CC3)CC2)ccc1Nc1ncc2c(n1)N(C)c1ccccc1C(=O)N2C
z-score [2]: -0.05 (inactive)
z-score [4]: 0.293 (inactive)
z-score [6]: 2.34 (active)
z-score [7]: 4.4 (active)
cell count [2]: 4870
cell count [4]: 4880
cell count [6]: 4160
cell count [7]: 3320

CCCCC[C@@H](O)/C=C/[C@@H]1[C@H](C/C=C\CCCC(=O)O)[C@@H](O)C[C@H]1O
z-score: -0.594 (inactive)
cell count: 5750

COCCOc1ccc2c(c1)ncn2-c1ccc2cccc(N3CCC(N)CC3)c2n1
outcome (library stock 10 mM): inactive; censored for cell count
z-score [2]: 1.84 (inactive)
z-score [4]: 2.21 (active)
z-score [6]: 2.12 (active)
cell count [2]: 4940
cell count [4]: 5070
cell count [6]: 4020

CCCCC[C@H](O)CC[C@@H]1[C@@H](C/C=C\CCCC(=O)O)[C@@H](O)C[C@H]1O
z-score: -1.49 (inactive)
cell count: 6030
